Experimental data: PubChem BioAssay (NCI)
This is part of a sample that, as a whole, favours compounds with a hit. Of some 83,000 tested, about 20% had one in any assay.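 Each cell line was grown in a 96-well plate and treated with one concentration of compound for 48 hours. Values below 10 were considered active.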 A number with no mark means an inactive call. Calls of active or inactive are those of the source.

Key:
Test in all cases: NCI-60 one-dose screen, 48 h (100 = growth as untreated, 0 = no growth, -100 = all killed)
Settings in all cases: 10 µM unless noted
[1] = tested on: HT29 colon
[2] = tested on: SNB-19 CNS
[3] = tested on: U251 CNS
[4] = tested on: SK-MEL-5 melanoma
[5] = tested on: UACC-62 melanoma
[6] = tested on: LOX IMVI melanoma
[7] = tested on: SK-MEL-28 melanoma
[8] = tested on: SK-MEL-2 melanoma
[9] = tested on: EKVX NSCLC
[10] = tested on: SN12C renal
[11] = tested on: UO-31 renal
[12] = tested on: TK-10 renal
[13] = tested on: ACHN renal
[14] = tested on: A498 renal
[15] = tested on: CCRF-CEM leukemia
[16] = tested on: MOLT-4 leukemia
[17] = tested on: SR leukemia
[18] = tested on: SNB-75 CNS
[19] = tested on: PC-3 prostate
[20] = tested on: CAKI-1 renal

Compound	growth [1]	growth [2]	growth [3]	growth [4]	growth [5]	growth [6]	growth [7]	growth [8]	growth [9]	growth [10]	growth [11]	growth [12]	growth [13]	growth [14]	growth [15]	growth [16]	growth [17]	growth [18]	growth [19]	growth [20]
CCCCCCCCCCSc1ncnc2nc[nH]c12	90.9%	74.7%	68.8%	56.4%	69.9%	56.3%	116%	101%	51.4%	59.8%	48.5%	82%	63.9%	61.4%	57.9%	72.5%	82.6%	–	–	–
CN1CCCC1c1cccnc1 (stereo not given)	–	105%	97.1%	87.7%	94.1%	100%	101%	-0.647% (active)	123%	94.2%	97%	132%	99%	94.1%	70%	101%	85.7%	99.7%	48.7%	120%
Cc1cc(Cl)ccc1Nc1nc(C(F)(F)F)ccc1C(=O)NCC(=O)N/N=C/c1c(Cl)cccc1Cl	–	90.5%	67.7%	70.5%	63%	56.3%	85.7%	98.2%	48%	78.3%	65.9%	76.8%	57.7%	83.3%	19.5%	50.8%	42.2%	97.7%	-16.1% (active)	0.101% (active)
CC(C)[O-].CC(C)[O-].CN(CCN(C)Cc1cc(F)cc(F)c1[O-])Cc1cc(F)cc(F)c1[O-].[Ti+4]	-25.7% (active)	–	4.7% (active)	-59.5% (active)	-22.8% (active)	-39% (active)	-23.3% (active)	-52% (active)	-8.9% (active)	19.7%	-14.5% (active)	-12.6% (active)	9.76% (active)	–	16.4%	8.02% (active)	1.21% (active)	–	15.9%	-11.1% (active)
CCN(CC)CCOc1ccccc1-n1c(C)ccc1-c1ccccc1	–	102%	85.3%	90.8%	106%	88.5%	119%	102%	83.8%	91.7%	55.2%	85.2%	105%	65.1%	28.1%	–	-29.4% (active)	93%	62.8%	85.1%
Nc1nc(SCC2(CCl)COC2)c2[nH]cnc2n1	99.2%	99.2%	101%	107%	96.2%	95.8%	103%	97.1%	107%	100%	75.9%	102%	95.7%	–	–	89%	83.8%	–	93.5%	105%
COc1ccc2c(c1)C(=O)c1c-2c(=O)n(CCCCCCC(=O)NO)c2ccccc12	–	–	-58.8% (active)	-85.7% (active)	-55.5% (active)	-82% (active)	-18% (active)	10.4%	31.3%	8.66% (active)	-33.8% (active)	-9.14% (active)	-57.8% (active)	-67.8% (active)	-7.49% (active)	4.43% (active)	5.2% (active)	29.7%	-8.27% (active)	-55.4% (active)
NCCCc1nnc(CCC(=O)c2nc3ccccc3[nH]2)o1	–	102%	102%	108%	90.2%	90.9%	105%	–	117%	92.3%	91.8%	102%	–	97.4%	90.9%	98.2%	84.5%	90.8%	–	103%
c1coc([C@@H]2C[C@@H]3Cc4ccc5ccccc5c4N2O3)c1	–	104%	102%	101%	103%	103%	111%	–	103%	108%	75%	88.6%	–	90.2%	–	73.7%	88.8%	89.2%	–	84.7%
COC(=O)CCC1=C(CC(=O)OC)C(C)=N/C1=C\c1[nH]c(-c2ccc[nH]2)cc1OC	–	69.3%	26.5%	-22.7% (active)	-4.87% (active)	-48.3% (active)	–	–	61.5%	38.7%	-25.3% (active)	28.3%	15.5%	72.1%	2.36% (active)	-6.53% (active)	-24.6% (active)	12.9%	–	24.7%
CCOc1cc(-c2ccc[nH]2)[nH]c1/C=C1\N=C(C)C(C(=O)OC)=C1C	–	11.9%	-62.4% (active)	-93% (active)	-74.7% (active)	-56.5% (active)	–	–	-50.3% (active)	-75.8% (active)	-79.9% (active)	-85.8% (active)	-76.8% (active)	-74% (active)	-37.8% (active)	-53.8% (active)	-45.5% (active)	-65% (active)	–	–
COC(=O)CCC1=C(C)C(C)=N/C1=C\c1[nH]c(-c2ccc[nH]2)cc1OC	–	35%	-22.9% (active)	-91.5% (active)	-67.4% (active)	-55.5% (active)	–	–	29.9%	13.9%	-67% (active)	16%	-7.31% (active)	4.29% (active)	-22.7% (active)	-29.7% (active)	-31.4% (active)	-34.9% (active)	–	11.6%
Cc1cc(NCCCNc2ccnc3cc(Cl)ccc23)nc(N2CCN(C)CC2)n1	–	115%	69.7%	–	33.4%	–	88.3%	–	–	77.6%	58.6%	133%	45.7%	82.4%	26.1%	21.2%	0.0449% (active)	76.6%	–	57%
Oc1ccccc1C=Nc1ccccc1N=Cc1ccccc1O.[Cu+2]	–	91.7%	61.8%	24.1%	43.9%	47.6%	85.1%	–	67.1%	60.3%	24%	84.1%	57.3%	92.8%	27.9%	3.28% (active)	66.3%	47.9%	–	68.6%
O=C(CCc1nnc(Cn2ccnc2)o1)c1nc2ccccc2[nH]1	–	108%	110%	104%	91%	90.4%	–	–	99.2%	98.5%	92%	110%	107%	101%	101%	92.8%	87.7%	97.9%	–	110%
C=C(C)[C@@H]1C[C@H](O)Cc2cc(Cl)cc(Cl)c2N1	–	103%	94.7%	–	95%	92.3%	114%	–	84.3%	96.9%	81.4%	98.7%	95.9%	87.2%	103%	88.3%	108%	87.4%	–	91.6%
COc1cc(/C=C/C(=O)N2CCN(C(=O)/C=C/c3ccccc3)CC2)cc(OC)c1OC	–	96.4%	103%	106%	100%	107%	110%	116%	121%	111%	77.7%	–	110%	–	100%	87.8%	78.7%	–	93.6%	104%
O[C@@H]1Cc2ccc3ccccc3c2N[C@H](c2ccoc2)C1	–	102%	100%	92.8%	101%	92.7%	125%	–	95.9%	103%	82.3%	106%	103%	84.4%	81.3%	88.2%	93.3%	95.5%	–	–
CC1=CSC2=NCCN12	–	101%	109%	106%	100%	94.4%	118%	–	103%	99.5%	77.6%	97.7%	110%	118%	93.6%	102%	93.1%	98.4%	–	93.5%
